Drawing on PubChem BioAssay (NCI), this text covers growth for 13 molecules.

Compounds without any hit were thinned out: in the full panel of roughly 83,000, 20% have a hit.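 Cell lines were cultured in 96-well plates, exposed to a single compound concentration, and assessed for percent growth 48 hours later.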 Values without a mark were called inactive. The source made the active and inactive calls. Rule for the calls: active = growth percent below 10; inactive = the rest.

Common to all, as to assay: NCI-60 one-dose screen, 48 h (100 = growth as untreated, 0 = no growth, -100 = all killed)
Holding throughout (conditions): 10 µM

Test [1] concerns HCT-15 colon.
The subject of test [2] is HT29 colon.
For test [3], the system named is SNB-75 CNS.
Test [4] has as its system SNB-19 CNS.
Test [5] has as its system U251 CNS.
Test [6] has as its system PC-3 prostate.
Test [7] relates to SK-MEL-5 melanoma.
The test system of test [8] is UACC-62 melanoma.
For test [9], the system named is LOX IMVI melanoma.
Test [10] has as its system SK-MEL-28 melanoma.

As for `Cc1ccc(C(=O)O)c(N)c1C`, the growth is 99.7% in [1]; 101% in test [2]; 82.6% in [3]; 107% in test [4]; 100% in test [5]; 94.6% in [6]. The growth in test [7] was 107%; in test [8] it was 103%; in test [9], 93.8%; in [10], 122%.

Regarding `O=C(c1ccccc1)C(Nc1ccccc1)c1ccccc1` (stereo not given), the growth in test [1] was 97.8%; in [2], 86.4%; in test [3] it was 79.6%; in [4] it was 101%; in [5] it was 89.6%; in [6], 75.5%. Besides, the growth in [7] was 85.6%; in test [8] it was 74.9%; in test [9], 86%; in [10], 99%.

As to `CC(C)(C)c1ccc(OCCCCCCN2CCNCC2)cc1`, the growth in [1] was 6.25% (active); in [2], 25%; in test [3], 53.7%; in test [4] it was 66.2%; in test [5] it was 30.7%; in test [6], 39.6%. Also, the growth in test [7] was 50.4%; in test [8], -32.2% (active); in test [9], -16.7% (active); in test [10], 59.1%.

For the molecule `COc1cc(-c2nc(-c3nnc(-c4cccnc4)o3)c3ccccn23)cc(OC)c1OC`, the growth in [1] was 111%; in test [2], 97.4%; in test [3], 96.7%; in test [4] it was 102%; in test [5], 95%; in test [6], 101%. Besides, the growth in test [7] is 90.7%; in test [8] it was 106%; in [9], 97.3%; in test [10], 121%.

With `O=C(O)c1cc(C(F)(F)F)cc(C(F)(F)F)c1`, the growth in test [1] was 104%; in test [2], 100%; in test [3], 97.6%; in test [4] it was 118%; in test [5] it was 103%; in test [6] it was 97.7%. Moreover, the growth was 109% in [7], 108% in test [8], 99.7% in [9] and 103% in test [10].

As to `COc1ccc2nc(NC(=O)Nc3c(F)cccc3F)sc2c1`, the growth is 101% in test [1]; 102% in test [2]; 118% in test [3]; 97.2% in [4]; 95% in test [5]; 95% in [6]. In addition, the growth in test [7] is 91.2%; in test [8], 94.4%; in test [9] it was 106%; in test [10], 103%.

For the molecule `CCCCN(CCCC)c1ccc(C(=NC(C)CCCN(CC)CC)c2ccc(N(C)C)cc2)cc1` (stereo not given), the growth in test [1] was -79.8% (active); in [2], -71.9% (active); in test [3] it was -34% (active); in test [4] it was -23% (active); in [5] it was -79.9% (active); in test [6], -42.4% (active). For the same molecule, the growth in test [7] is -99.6% (active); in [8] it was -73.5% (active); in test [9] it was -96.7% (active); in test [10], -72.1% (active).

Consider `COc1cc(-c2cc(/C=C/C(C)=O)[nH]n2)cc(OC)c1OC`, for which the growth in [1] was 65.7%; in [2], 66.6%; in test [3] it was 84.7%; in test [4], 69.1%; in test [5], 56.6%; in [6] it was 71.3%. Besides, the growth is 79% in test [7], 84.6% in [8], 62% in [9] and 97.4% in [10].

For `Cc1c(C(=O)N[C@H](CO)Cc2ccccc2)[nH]c2ccc(Cl)cc2c1=O`, the growth in [1] is 100%; in test [2], 90.1%; in test [3] it was 99.9%; in test [4] it was 106%; in [5] it was 92.7%; in [6] it was 97.6%. Also, the growth in test [7] is 99%; in [8] it was 92.9%; in [9], 97.9%; in [10] it was 114%.

As for `O=C(Nc1cccc(Cl)c1)OCC(COC(=O)Nc1cccc(Cl)c1)(COC(=O)Nc1cccc(Cl)c1)[N+](=O)[O-]`, the growth in test [1] is 22.6%; in test [2], 32%; in test [3], 49.9%; in [4] it was 42.8%; in test [5], 34.7%; in [6], 24.1%. In addition, the growth is 44.2% in [7], 31.9% in test [8], 15.6% in test [9] and 51.1% in test [10].

Consider `Cc1ccc([P+](Cc2ccc([N+](=O)[O-])cc2)(c2ccc(C)cc2)c2ccc(C)cc2)cc1`, for which the growth in test [1] is 96.7%; in test [2] it was 23.1%; in [3], 30.9%; in test [4], 57.6%; in test [5] it was 39.6%; in test [6], 38.7%. Also, the growth was -12.4% (active) in test [7], -0.637% (active) in test [8], 32.4% in test [9] and 28.4% in test [10].

On to `COC(=O)C1(C(=O)OC)C2C(=O)C3C(C21)C3(C(=O)OC(C)(C)C)C(=O)OC(C)(C)C` (stereo not given), for which the growth is 108% in [1]; 112% in test [2]; 88.5% in test [3]; 110% in test [4]; 104% in [5]; 90.2% in test [6]. In addition, the growth is 100% in [7], 112% in [8], 103% in [9] and 107% in test [10].

As for `CCOC(=O)CSC(=S)SCC(=O)OCC`, the growth in test [1] was 94.6%; in test [2] it was 99.8%; in test [3] it was 83.1%; in test [4], 105%; in [5], 104%; in test [6], 103%. The growth in test [7] was 106%; in [8] it was 101%; in [9], 98.6%; in test [10], 97.7%.
